In PubChem BioAssay (NCATS):
Inconclusive results are not listed. Activity calls are given as the source filed them. Unless noted, calls follow the shape of the dose curve; as a rule, active = well fitted curve in the direction sought with a large enough effect; inconclusive = small, poorly fitted or top-dose-only effect, or another doubt; inactive = no such curve, though single readings can be large; an effect the other way counts as inactive or inconclusive.

Tests used:
[1] = biological target: ATP-dependent 6-phosphofructokinase (Trypanosoma brucei brucei) (UniProt O15648); experiment: qHTS Assay to Find Inhibitors of T. brucei phosphofructokinase: hit validation (AID 492961);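 also: luminescence reports ADP formed as PFK phosphorylates fructose-6-phosphate with ATP; % is scaled to controls: 0 for no effect and ±100 for the full control effect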
How it was run: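 Measures ADP output of PFK (1.25 nM) at 0.1 mM ATP, 0.5 mM F6P, pH 8.0 TEA buffer with 5 mM MgCl2. No-enzyme wells define full inhibition; uninhibited enzyme wells define zero.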

[2] = biological target: Ubiquitin carboxyl-terminal hydrolase 1 (Homo sapiens) (UniProt O94782); experiment: Inhibitors of USP1/UAF1: Pilot qHTS (AID 504865);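 also: rhodamine fluorescence freed from ubiquitin-rhodamine substrate followed over time; top concentration of the series differs between compounds; % is scaled to controls: 0 for no effect and ±100 for the full control effect; nearly all actives have a fitted effect of over 35% in size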
How it was run: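 In 50mM HEPES pH 7.8 containing 0.5mM EDTA, 1mM TCEP, 0.1 mg/ml BSA and 0.01% Tween-20, 1nM USP1/UAF1 is exposed to compound for 15 min, then Ub-Rho (150nM final) is added and fluorescence is read over time.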

[3] = biological target: Luciferin 4-monooxygenase (Photinus pyralis) (UniProt P08659); experiment: Biochemical firefly luciferase enzyme assay for NPC (AID 624030);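 also: purified P. pyralis luciferase at 10 nM with luciferin and ATP substrate; 0% = DMSO and -100% = full luciferase inhibition by PTC124 control; nearly all actives have a fitted effect of over 70% in size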
How it was run: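 Direct inhibition of firefly luciferase enzyme (10 nM final, 50 mM Tris Acetate) assessed by luminescence within 5 minutes. Percent activity scaled between DMSO and PTC124 positive control, with concentration-effect curves classified by fit quality and response.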

[4] = S16 Schwann cell viability assay (CellTiter-Glo assay) (AID 624031);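 also: native untransfected S16 rat Schwann cells; plate controls were DMSO-treated cells for no effect and cell-free wells for full effect; nearly all actives have a fitted effect of over 70% in size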
How it was run: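 Counter-screen for cytotoxicity: parental S16 rat Schwann cells lacking the PMP22 reporters, treated 24 h with compound, viability from cellular ATP by CellTiter-Glo luminescence, normalized to DMSO (0%) and no-cell wells.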

[5] = S16 Schwann cell PMP22 intronic element firefly luciferase assay (AID 624032);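 also: plate controls were DMSO for no effect and PTC124 positive control mean for full effect; nearly all actives have a fitted effect of over 30% in size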
How it was run: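 Luciferase reporter of PMP22 intronic-element expression in stably transfected S16 rat Schwann cells, read by ONE-Glo luminescence after 24 h compound exposure at 37 C. Activity scaled between DMSO (0%) and positive-control PTC124; concentration-effect curves quality-classified.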

[6] = S16 Schwann cell PMP22 intronic element beta-lactamase assay (AID 624044; calls by dose curve;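 also: 0% = DMSO and -100% = potassium clavulanate positive control; nearly all actives have a fitted effect of over 15% in size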); conditions: S16 rat Schwann cells, PMP22 element beta-lactamase FRET, 24 h; ratio activity, negative = inhibition: at 38.3 µM (top of the series)
How it was run: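 Beta-lactamase reporter under a PMP22 intronic regulatory element in stable S16 rat Schwann cells; 24 h compound exposure. 460 nm blue signal normalized between DMSO (0%) and potassium clavulanate, with 535 nm FRET tracking viability; curves classed by r2 and response.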

[7] = qHTS profiling for inhibitors of Plasmodium falciparum proliferation (AID 504749);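 also: 0% = DMSO vehicle and full inhibition = artemisinin control; nearly all actives have a fitted effect of over 60% in size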; conditions: P. falciparum in erythrocytes, SYBR Green DNA, 72 h, at 28.7 µM (top of the series)
How it was run: (§1)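 In a 72 h erythrocytic culture (37 C, humidified, 5% CO2) at 2.5% hematocrit and 0.3% starting parasitemia, compounds were tested; SYBR Green I in detergent lysis buffer stained parasite DNA overnight.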

3D7 = experiment: as above; conditions: P. falciparum in erythrocytes, SYBR Green DNA, 72 h; series mostly up to 28.7 µM
How it was run: as §1

7G8 = experiment: as above; conditions: P. falciparum in erythrocytes, SYBR Green DNA, 72 h; series mostly up to 28.7 µM
How it was run: as §1

AA1029 = experiment: as above; conditions: P. falciparum in erythrocytes, SYBR Green DNA, 72 h; series mostly up to 28.7 µM
How it was run: as §1

AS120 = experiment: as above; conditions: P. falciparum in erythrocytes, SYBR Green DNA, 72 h; series mostly up to 28.7 µM
How it was run: as §1

ATS189 = experiment: as above; conditions: P. falciparum in erythrocytes, SYBR Green DNA, 72 h; series mostly up to 28.7 µM
How it was run: as §1

ATS95 = experiment: as above; conditions: P. falciparum in erythrocytes, SYBR Green DNA, 72 h; series mostly up to 28.7 µM
How it was run: as §1

C2A = experiment: as above; conditions: P. falciparum in erythrocytes, SYBR Green DNA, 72 h; series mostly up to 28.7 µM
How it was run: as §1

CP185 = experiment: as above; conditions: P. falciparum in erythrocytes, SYBR Green DNA, 72 h; series mostly up to 28.7 µM
How it was run: as §1

CP191 = experiment: as above; conditions: P. falciparum in erythrocytes, SYBR Green DNA, 72 h; series mostly up to 28.7 µM
How it was run: as §1

CP192 = experiment: as above; conditions: P. falciparum in erythrocytes, SYBR Green DNA, 72 h; series mostly up to 28.7 µM
How it was run: as §1

CP194 = experiment: as above; conditions: P. falciparum in erythrocytes, SYBR Green DNA, 72 h; series mostly up to 28.7 µM
How it was run: as §1

CP201 = experiment: as above; conditions: P. falciparum in erythrocytes, SYBR Green DNA, 72 h; series mostly up to 28.7 µM
How it was run: as §1

CP203 = experiment: as above; conditions: P. falciparum in erythrocytes, SYBR Green DNA, 72 h; series mostly up to 28.7 µM
How it was run: as §1

CP211 = experiment: as above; conditions: P. falciparum in erythrocytes, SYBR Green DNA, 72 h; series mostly up to 28.7 µM
How it was run: as §1

CP215 = experiment: as above; conditions: P. falciparum in erythrocytes, SYBR Green DNA, 72 h; series mostly up to 28.7 µM
How it was run: as §1

CP217 = experiment: as above; conditions: P. falciparum in erythrocytes, SYBR Green DNA, 72 h; series mostly up to 28.7 µM
How it was run: as §1

CP237 = experiment: as above; conditions: P. falciparum in erythrocytes, SYBR Green DNA, 72 h; series mostly up to 28.7 µM
How it was run: as §1

CP238 = experiment: as above; conditions: P. falciparum in erythrocytes, SYBR Green DNA, 72 h; series mostly up to 28.7 µM
How it was run: as §1

CP247 = experiment: as above; conditions: P. falciparum in erythrocytes, SYBR Green DNA, 72 h; series mostly up to 28.7 µM
How it was run: as §1

CP250 = experiment: as above; conditions: P. falciparum in erythrocytes, SYBR Green DNA, 72 h; series mostly up to 28.7 µM
How it was run: as §1

CP252 = experiment: as above; conditions: P. falciparum in erythrocytes, SYBR Green DNA, 72 h; series mostly up to 28.7 µM
How it was run: as §1

CP256 = experiment: as above; conditions: P. falciparum in erythrocytes, SYBR Green DNA, 72 h; series mostly up to 28.7 µM
How it was run: as §1

CP260 = experiment: as above; conditions: P. falciparum in erythrocytes, SYBR Green DNA, 72 h; series mostly up to 28.7 µM
How it was run: as §1

CP262 = experiment: as above; conditions: P. falciparum in erythrocytes, SYBR Green DNA, 72 h; series mostly up to 28.7 µM
How it was run: as §1

CP265 = experiment: as above; conditions: P. falciparum in erythrocytes, SYBR Green DNA, 72 h; series mostly up to 28.7 µM
How it was run: as §1

Ubiquitin carboxyl-terminal hydrolase 1 (Homo sapiens), sequence (O94782 whole entry, looked up): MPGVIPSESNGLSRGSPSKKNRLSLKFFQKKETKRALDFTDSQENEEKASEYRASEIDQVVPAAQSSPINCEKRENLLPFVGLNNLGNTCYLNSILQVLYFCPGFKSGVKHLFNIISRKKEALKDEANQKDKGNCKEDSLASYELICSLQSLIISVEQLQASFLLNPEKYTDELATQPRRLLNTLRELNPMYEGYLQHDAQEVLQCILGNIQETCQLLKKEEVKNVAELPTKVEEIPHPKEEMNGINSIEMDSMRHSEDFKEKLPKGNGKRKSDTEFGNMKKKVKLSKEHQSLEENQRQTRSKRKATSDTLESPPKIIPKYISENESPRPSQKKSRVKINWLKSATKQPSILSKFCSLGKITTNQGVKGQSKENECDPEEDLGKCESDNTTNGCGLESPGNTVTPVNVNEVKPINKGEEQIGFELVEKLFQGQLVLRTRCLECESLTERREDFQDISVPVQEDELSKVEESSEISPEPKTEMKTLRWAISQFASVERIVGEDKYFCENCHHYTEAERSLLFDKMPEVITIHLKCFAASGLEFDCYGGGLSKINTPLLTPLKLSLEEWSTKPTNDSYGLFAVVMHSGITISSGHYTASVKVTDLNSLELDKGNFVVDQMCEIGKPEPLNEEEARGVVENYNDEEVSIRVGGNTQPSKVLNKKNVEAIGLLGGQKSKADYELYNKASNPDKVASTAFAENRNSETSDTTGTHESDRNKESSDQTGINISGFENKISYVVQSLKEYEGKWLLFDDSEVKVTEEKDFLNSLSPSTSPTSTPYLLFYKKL
Luciferin 4-monooxygenase (Photinus pyralis), sequence (P08659 whole entry, looked up): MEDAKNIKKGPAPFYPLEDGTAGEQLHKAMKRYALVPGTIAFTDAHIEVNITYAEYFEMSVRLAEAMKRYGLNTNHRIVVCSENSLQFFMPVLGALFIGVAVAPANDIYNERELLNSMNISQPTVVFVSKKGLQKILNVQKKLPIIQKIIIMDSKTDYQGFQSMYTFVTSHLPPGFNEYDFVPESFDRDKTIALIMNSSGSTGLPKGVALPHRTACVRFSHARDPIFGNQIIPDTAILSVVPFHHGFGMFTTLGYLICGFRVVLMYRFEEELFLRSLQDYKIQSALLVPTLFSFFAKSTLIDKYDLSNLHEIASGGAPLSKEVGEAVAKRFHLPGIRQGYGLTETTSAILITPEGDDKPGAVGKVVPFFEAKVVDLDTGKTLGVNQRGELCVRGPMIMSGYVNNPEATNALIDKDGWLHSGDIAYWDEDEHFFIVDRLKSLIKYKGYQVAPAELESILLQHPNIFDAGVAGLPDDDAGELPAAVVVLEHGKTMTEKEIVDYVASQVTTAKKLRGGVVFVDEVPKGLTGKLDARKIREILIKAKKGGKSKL
ATP-dependent 6-phosphofructokinase (Trypanosoma brucei brucei), sequence (O15648 whole entry, looked up): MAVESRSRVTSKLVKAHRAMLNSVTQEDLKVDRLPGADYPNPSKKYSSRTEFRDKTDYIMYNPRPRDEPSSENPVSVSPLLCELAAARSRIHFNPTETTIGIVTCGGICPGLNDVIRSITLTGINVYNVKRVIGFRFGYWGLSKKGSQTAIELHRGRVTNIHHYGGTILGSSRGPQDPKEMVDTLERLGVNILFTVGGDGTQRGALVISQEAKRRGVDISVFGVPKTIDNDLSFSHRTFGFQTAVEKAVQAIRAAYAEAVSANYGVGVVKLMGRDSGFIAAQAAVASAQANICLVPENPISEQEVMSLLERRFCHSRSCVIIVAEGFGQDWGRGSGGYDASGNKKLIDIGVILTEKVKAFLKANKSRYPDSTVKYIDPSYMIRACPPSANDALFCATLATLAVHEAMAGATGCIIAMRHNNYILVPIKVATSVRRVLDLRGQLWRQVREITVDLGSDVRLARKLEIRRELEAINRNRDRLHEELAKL

C[C@]12CC[C@@H]3c4ccc(O)cc4CC[C@H]3[C@@H]1C[C@H](O)C2O (stereo partly drawn)
inactive: Potency [1] | Potency [2] | Potency [3] | Potency [4] | Potency [5] | Potency [6] | activity, negative = inhibition ([7]; parasite line A) 7.19% | activity, negative = inhibition ([7]; parasite line B) 12.7% | Potency (3D7) | Potency (7G8) | Potency (AA1029) | Potency (AS120) | Potency (ATS189) | Potency (ATS95) | Potency (C2A) | Potency (CP185) | Potency (CP191) | Potency (CP192) | Potency (CP194) | Potency (CP201) | Potency (CP203) | Potency (CP211) | Potency (CP215) | Potency (CP217) | Potency (CP237) | Potency (CP238) | Potency (CP247) | Potency (CP250) | Potency (CP252) | Potency (CP256) | Potency (CP260) | Potency (CP262) | Potency (CP265)
